The values that follow come from PubChem BioAssay (EPA / NIEHS).

Assay [1] in a line: CCTE_Padilla_ZF_144hpf_TERATOSCORE: (Legacy) CCTE's 144 Hour Post-fertilization zebrafish Assay Teratoscore, Padilla Lab (AID 2283679; active means hit-call score of the fitted dose curve at least 0.9, where 1 is the maximum; inactive means score below 0.9;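 on AC50: zebrafish embryos with chorions exposed by immersion from 6-8 hpf to 5 dpf with daily renewal; teratogenicity score from eye scoring of death hatching and malformations at 144 hpf; higher score means more developmental defects relative to DMSO baseline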). The essentials: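 Larvae scored by eye at 144 hpf for death, hatching and malformations after a day in clean Hanks'. Before that, daily-renewed exposure at 80 uM (0.4% DMSO, 26C) from roughly 6-8 hpf through 5 dpf, 4 embryos per chemical.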
Assay [2] can be described thus: Tanguay_ZF_120hpf_ActivityScore_legacy: (Legacy) Oregon State University Tanguay Lab 120 Hour Post-fertilization zebrafish Assay Score for Activity (AID 2283742).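 On AC50: dechorionated Tropical 5D wild-type zebrafish embryos held singly per well.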 The essentials: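 Dechorionated 5D embryos, one per well, static exposure 6–120 hpf, 28C, sealed and dark; final DMSO 0.64% (vol/vol). Brightfield binary scoring of mortality plus 18 endpoints; gain-of-signal fit versus DMSO baseline.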

A short description of assay [3]: ACEA_AR_agonist_AUC_viability: ACEA Biosciences xCELLigence Real-Time Cell Analysis on Androgen Receptor Agonism for Viability (AID 2283775).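 On AC50: viability read 80 hours after compound addition.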 The gist of the method:
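22Rv1 cells; impedance growth kinetics; 8-pt 1:4 dilutions from 100 uM top final, ≤0.5% DMSO; n = 2; 80 h read; AUC viability, loss-of-signal vs DMSO.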

Assay [4] is described as follows: CEETOX_H295R_MTT_cell_viability: Viability Assessment in the CeeTox HT-H295R MTT Assay (AID 2283718; active means hit-call score of the fitted dose curve at least 0.9, where 1 is the maximum; inactive means score below 0.9). The gist of the method:
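Human H295R adrenal cells, prestimulated 48 h with 10 uM forskolin, were exposed 48 h to chemicals in 0.1% DMSO. Viability was measured in the same wells by MTT (0.5 mg/ml, 4 h, 37 C), absorbance 570/650 nm, as percent of controls.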

For assay [5], the target named is Luciferin 4-monooxygenase (Photinus pyralis) (UniProt P08659). Kind of assay: CCTE_Simmons_QuantiLum_inhib_2: CCTE's Firefly Luciferase Inhibition Assay, Simmons Lab (AID 2283767).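 On AC50: potency for inhibitors that lower luciferase luminescence relative to DMSO.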 The gist of the method:
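First, 5 ng purified luciferase in phosphate buffer with BSA is dispensed per well. Next, test chemicals (5 nM to 87.5 uM final, 0.5% DMSO) are added and incubated 30 min at 37C in darkness. Finally, luciferin reagent is injected and luminescence read kinetically.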

Read-out in assay [6]: Cytochrome P450 (CYP24A1_1), CYP24A1 (gene 1591)
In words: LTEA_HepaRG_CYP24A1_1: Life Technologies and Expression Analysis (LTEA) Assay for Cytochrome P450 (CYP24A1_1) using HepaRG (AID 2283671; active means hit-call score of the fitted dose curve at least 0.9, where 1 is the maximum; inactive means score below 0.9). As to conditions: mRNA level, 48 h; actives raise or lower the signal. The essentials: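 Readout is CYP24A1 transcript level by qRT-PCR, normalized to three housekeeping genes, with gain or loss of signal fitted against 0.5% DMSO. Human HepaRG cells received compound for 48 h at up to 100 uM.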

Assay [7] is described as follows: STM_H9_CystineISnorm_perc: Stemina devTOX quickPredict H9 human embryonic stem cell (hESC)-based Assay for Cystine (CYSS) Metabolite Biomarker, Normalized (AID 2283713; active means hit-call score of the fitted dose curve at least 0.9, where 1 is the maximum; inactive means score below 0.9). The gist of the method:
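Cells are held undifferentiated and treated for 72h, receiving fresh medium with compound every 24h. Cystine secreted during the final day is quantified by UPLC-HRMS against a labeled spike-in, then expressed relative to the DMSO vehicle median.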

The test system of assay [8] is chicken Androgen Receptor (AR), gene 422165. In words: ATG_chAR_XSP1: Attagene TRANS-FACTORIAL Multi-Species (XSP1) HepG2 Assay for chicken Androgen Receptor (AR) (AID 2283768). The essentials:
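Reporter mRNA read by RT-PCR with fluorescent labelling and capillary electrophoresis 24 h after chemical dosing of transiently transfected HepG2 cells. Chicken AR-Gal4 chimera, partially stimulated with 3 nM 6-alpha-fluorotestosterone; activity fitted upward relative to DMSO.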

Assay [9] has as its system zebrafish Androgen Receptor (AR), gene 100005148. In words: ATG_zfAR_XSP1: Attagene TRANS-FACTORIAL Multi-Species (XSP1) HepG2 Assay for zebrafish Androgen Receptor (AR) (AID 2283771). The gist of the method: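 Gain-of-signal versus DMSO was measured as reporter transcripts quantified by RT-PCR, fluorescent labelling and capillary electrophoresis after 24 h chemical exposure. The cells were HepG2 expressing a chimeric zebrafish AR-GAL4, co-stimulated with 3 nM 6-alpha-fluorotestosterone.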

Assay [10] deals with zebrafish Estrogen Receptor (ESR1), esr1 (gene 259252) (UniProt P57717). In words: ATG_zfER1_XSP1: Attagene TRANS-FACTORIAL Multi-Species (XSP1) HepG2 Assay for zebrafish Estrogen Receptor (ESR1) (AID 2283772). The gist of the method: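 Trans-activation readout: transfected zebrafish ER-Gal4 drives a UAS reporter in human HepG2 liver cells. After 24 h compound exposure (medium containing 3 nM 6-alpha-fluorotestosterone), induced reporter transcripts were quantified by RT-PCR with capillary electrophoresis, relative to DMSO.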
Chain of zebrafish Estrogen Receptor (ESR1), esr1 (gene 259252) (P57717 whole entry, looked up, the tested form may be a part): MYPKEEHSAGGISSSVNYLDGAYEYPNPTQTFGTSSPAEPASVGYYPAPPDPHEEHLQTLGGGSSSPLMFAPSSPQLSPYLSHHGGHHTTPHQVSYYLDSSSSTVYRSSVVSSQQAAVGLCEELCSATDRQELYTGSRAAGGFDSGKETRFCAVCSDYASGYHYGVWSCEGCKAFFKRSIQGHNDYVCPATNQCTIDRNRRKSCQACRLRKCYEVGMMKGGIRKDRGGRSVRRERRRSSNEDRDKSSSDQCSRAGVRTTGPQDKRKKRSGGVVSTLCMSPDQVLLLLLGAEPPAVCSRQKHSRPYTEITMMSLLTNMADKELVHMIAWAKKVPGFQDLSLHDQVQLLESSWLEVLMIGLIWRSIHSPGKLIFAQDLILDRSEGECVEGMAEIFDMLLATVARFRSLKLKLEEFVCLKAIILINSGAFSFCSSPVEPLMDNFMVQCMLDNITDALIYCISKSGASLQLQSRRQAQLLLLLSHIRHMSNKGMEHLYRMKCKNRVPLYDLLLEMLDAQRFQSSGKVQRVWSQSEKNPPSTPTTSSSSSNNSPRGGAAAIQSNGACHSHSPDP

Assay [11] concerns zebrafish Estrogen Receptor (ESR2B), gene 317733. In words: ATG_zfER2b_XSP1: Attagene TRANS-FACTORIAL Multi-Species (XSP1) HepG2 Assay for zebrafish Estrogen Receptor (ESR2B) (AID 2283773). The essentials: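 Multiplexed TRANS format in transfected HepG2 liver cells, chimeric NR-Gal4 from zebrafish ESR2B. 24 h dosing; medium contains 3 nM 6-alpha-fluorotestosterone. mRNA induction by RT-PCR/CE, positive direction vs DMSO.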

In assay [12] the test system is frog Estrogen Receptor (ESR2), gene 100174814. Kind of assay: ATG_frER2_XSP1: Attagene TRANS-FACTORIAL Multi-Species (XSP1) HepG2 Assay for frog Estrogen Receptor (ESR2) (AID 2283774). The gist of the method:
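HepG2, transient MRTU transfection (GAL4-UAS reporters, exogenous NR-Gal4 chimeras); 24 h compound exposure; 3 nM 6α-fluorotestosterone co-added; total RNA → RT-PCR → 6-FAM primer extension → HpaI → CE. Positive direction vs DMSO.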

Assay [13] can be described thus: STM_H9_OrnCyssISnorm_ratio: Stemina devTOX quickPredict H9 human embryonic stem cell (hESC)-based Assay for Ornithine (ORN):Cystine (CYSS) Ratio (AID 2283714). The gist of the method:
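UPLC-HRMS of spent media: ORN/CYSS ratio of internal-standard-normalized percentages, DMSO (0.1%) baseline. Pluripotent H9 hESCs, 72h exposure, daily re-dosing with fresh media; last 24h media collected.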

Assay [14] is described as follows: ArunA_CellTiter_hNC: Viability Assessment in the ArunA Biomedical's Oris Neural Crest (hNC) Cell Migration Assay (AID 2283752). The gist of the method: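 Seed 60,000 hNC cells per well onto Matrigel in basal growth medium containing LIF and bFGF. Incubate 16 h at 37C. Replace with test medium containing chemical for 72 h, then assess viability by CellTiter Aqueous One.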

Assay [15] in a line: ArunA_Migration_hNC: ArunA Biomedical's Oris Neural Crest (hNC) Cell Migration Assay (AID 2283755). The essentials:
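Calcein-AM fluorescence (ex494 nm/em 517 nm) in the stopper-defined detection zone quantifies migration of hNC cells after 72 h chemical exposure; 60,000 cells/well plated on Matrigel with LIF and bFGF, 16 h pre-incubation. DMSO baseline.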

Assay [16] in a line: ArunA_NOG_NucleusCount: ArunA Biomedical's Neurite Outgrowth (NOG) Assay for Nucleus Count (AID 2283756). The essentials: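 Viable neuron count, from Hoechst nuclei passing size and intensity gates, imaged at 20x on differentiated H9-derived human neurons. Exposure lasted 48 h from seeding; activity was scored relative to DMSO.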
Assay [17] in a line: ArunA_NOG_NeuriteLength: ArunA Biomedical's Neurite Outgrowth (NOG) Assay for Neurite Length (AID 2283757). The gist of the method: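 Total neurite length per neuron, from traced βIII-tubulin-labelled processes longer than 10 um on viable Hoechst-gated cells, was scored as decrease from DMSO. Cells were hESC (H9)-derived neurons given 48 h chemical exposure immediately after seeding.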

Assay [18] in a line: ArunA_NOG_NeuritesPerNeuron: ArunA Biomedical's Neurite Outgrowth (NOG) Assay for Neurites Per Neuron (AID 2283758). The gist of the method: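 Differentiated human H9-derived neurons exposed to chemicals for 48 h from seeding, then stained with Hoechst and βIII-tubulin/DyLight 488. Automated imaging counted neurites (processes >10 um) per valid neuron; loss of signal versus DMSO scored.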

Broadly, the AC50 is the midpoint of the concentration-response curve, whichever way the signal moves.

Inconclusive results are not listed. Calls of active or inactive are those of the source. How the source made its calls, unless noted: active means hit-call score of the fitted dose curve at least 0.9, where 1 is the maximum; inconclusive means response in the unintended direction; inactive means score below 0.9.

Chain of Luciferin 4-monooxygenase (Photinus pyralis) (P08659 whole entry, looked up): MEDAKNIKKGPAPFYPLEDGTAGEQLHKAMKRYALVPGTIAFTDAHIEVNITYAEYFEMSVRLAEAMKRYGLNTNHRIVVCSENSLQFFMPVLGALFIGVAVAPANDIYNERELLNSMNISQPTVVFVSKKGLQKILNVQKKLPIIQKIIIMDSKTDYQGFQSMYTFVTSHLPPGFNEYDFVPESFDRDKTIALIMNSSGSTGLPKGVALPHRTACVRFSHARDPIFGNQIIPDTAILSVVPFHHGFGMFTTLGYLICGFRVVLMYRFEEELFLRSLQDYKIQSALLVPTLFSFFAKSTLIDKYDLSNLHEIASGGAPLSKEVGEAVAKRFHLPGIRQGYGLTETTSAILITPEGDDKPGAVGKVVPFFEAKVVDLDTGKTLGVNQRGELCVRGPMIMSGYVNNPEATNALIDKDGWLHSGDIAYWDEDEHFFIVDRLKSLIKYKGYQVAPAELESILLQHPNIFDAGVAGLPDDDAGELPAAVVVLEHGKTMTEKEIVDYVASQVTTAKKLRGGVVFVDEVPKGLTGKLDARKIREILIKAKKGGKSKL

Take `CCCCCCCCOC(=O)CCCCCCCCC(=O)OCCCCCCCC`: the result in assay [1], in assay [2] and in assay [3] was inactive.

For `CCC(=C(c1ccc(O)cc1)c1ccc(OCCN(C)C)cc1)c1ccccc1`, the AC50 was 7.87 µM (active) in [1] and 6.23 µM (active) in [3]. In addition, the result in [4], in [2] and in [5] was inactive.

With `CC(O)CO` (stereo unspecified), the outcome in [6], in assay [2] and in assay [3] was inactive. The half-maximal activity concentration (AC50) in assay [7] is 675000 µM (active).

As for `CC[C@H](c1ccc(O)cc1)[C@@H](CC)c1ccc(O)cc1`, the AC50 in [1] is 14.9 µM (active); in assay [10] it was 0.000114 µM (active); in [11], 0.0657 nM (active); in [12] it was 0.000101 µM (active); in assay [3], 10.7 µM (active). Also, the outcome in assay [2], in [5], in [8] and in [9] was inactive.

In the case of `NC(=O)N1C(=O)C(C(=O)c2cc(Cl)cs2)c2cc(F)c(Cl)cc21` (stereo unspecified), the AC50 in assay [1] is 4.57 µM (active); in assay [2] it was 2.88 µM (active). Moreover, the compound was called inactive in assay [3].

Turning to `O=C(O)Cc1cc(I)c(Oc2cc(I)c(O)c(I)c2)c(I)c1`, the figures for the AC50 in assay [1], in [2] and in [3] were 0.0352 µM (active), 3.08 µM (active) and 51.7 µM (active), respectively. The outcome in assay [7], in assay [13], in [14], in assay [15], in assay [16] and in assay [17] was inactive. For the same compound, the outcome in assay [18] was inactive.

Take `C=C(C)C(=O)OCCC(F)(F)C(F)(F)C(F)(F)C(F)(F)C(F)(F)C(F)(F)F`: the call in assay [6], in assay [1], in assay [2] and in assay [3] was inactive.

Take `NC(=O)N(O)[C@@H]1C=C[C@H](Oc2cccc(Oc3ccc(F)cc3)c2)C1`: the AC50 is 14.9 µM (active) in assay [1], 16.7 µM (active) in assay [5] and 40.8 µM (active) in assay [3]. The result in assay [4] and in [2] was inactive.

As to `CC[C@H](C)[C@@H](C(=O)O)n1sc2ccccc2c1=O`, the call in [2] was inactive.

With `CC(C)(C)CC(C)(C)c1ccc(O)c(-n2nc3ccccc3n2)c1`, the compound was classed as inactive in assay [2]. Further, the half-maximal activity concentration (AC50) in [3] is 90.1 µM (active).

For `N#C[C@@H]1CC(F)(F)CN1C(=O)CNC1CC2CCC(C1)N2c1ncccn1` (stereo partly specified), the result in assay [7], in [2] and in assay [5] was inactive.

Regarding `COc1cc(CCC(=O)CC(=O)CCc2ccc(O)c(OC)c2)ccc1O`, in [3], the AC50 was 68.5 µM (active).

Take `CCCCC(CC)COC(=O)CCCCC(=O)OCC(CC)CCCC` (stereo unspecified): the outcome in [1], in [2] and in assay [3] was inactive.

Turning to `CCCCCCCCCCCCCC[N+](C)(C)C`, in [5], the result was inactive. Further, the AC50 in [3] was 4.73 µM (active).

For `CC(=O)NC1(c2cccc(F)c2)CCN(CC[C@@]2(c3ccc(Cl)c(Cl)c3)CN(c3ccccc3)C(=O)CO2)CC1`, the result in [2] was inactive. For the same compound, the AC50 in assay [3] was 41.5 µM (active).

Regarding `COC(=O)CCCCC(=O)OC`, the call in assay [4], in assay [2] and in [3] was inactive.

As for `COc1ccc([N+](=O)[O-])cc1N`, the result in assay [7], in [13], in assay [4], in assay [2], in [5] and in assay [3] was inactive.
